# Compound activity as filed in PubChem BioAssay.
# Hits are enriched below; roughly 14% of the tested compounds scored in any of these assays.
# Shiga toxin inh – Shiga toxin inhibition; Vero cells, Shiga toxin protein synthesis inhibition reporter; inhibition, % at 38.7 µM; actives 9.2% (n = 290,000); in the data active means inhibition mostly above about 28%, no sharp cut-off; inactive means mostly below about 43%; further: 0% is about no effect
# LmPK inhibitor – LmPK (Leishmania mexicana) enzyme inhibition; Q27686; Potency, µM (top dose mostly 57.5 µM), without a hit: at the top dose activity change, negative = inhibition, most hits filed as inhibitors; purified LmPK, Kinase-Glo ATP luminescence, 1 h; actives 0.37% (n = 290,000); further: potency means the concentration at half of the fitted maximal effect; on the % scale 0 is the no-effect control and ±100 the full control effect
# Target sequence (Q27686 whole entry, looked up): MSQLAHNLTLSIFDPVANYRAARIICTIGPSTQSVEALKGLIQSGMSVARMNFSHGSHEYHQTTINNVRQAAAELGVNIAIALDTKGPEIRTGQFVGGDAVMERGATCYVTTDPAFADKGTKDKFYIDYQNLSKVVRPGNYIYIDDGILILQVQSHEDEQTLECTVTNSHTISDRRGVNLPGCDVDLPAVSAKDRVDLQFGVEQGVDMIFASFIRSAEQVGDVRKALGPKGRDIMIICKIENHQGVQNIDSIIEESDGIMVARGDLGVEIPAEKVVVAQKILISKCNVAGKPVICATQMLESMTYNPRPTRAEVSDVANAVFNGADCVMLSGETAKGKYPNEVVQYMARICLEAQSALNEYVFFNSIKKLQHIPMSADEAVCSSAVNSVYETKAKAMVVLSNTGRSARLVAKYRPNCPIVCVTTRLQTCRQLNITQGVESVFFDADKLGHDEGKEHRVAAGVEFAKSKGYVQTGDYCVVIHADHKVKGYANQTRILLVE
#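 Purified LmPK (0.1 nM) with 0.5 mM PEP and 0.1 mM ADP in imidazole buffer pH 7.2 with MgCl2/KCl, 1 h at room temperature. ATP formed was read by luciferase luminescence and normalized to no-enzyme and uninhibited controls.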
# CHX counter – affects cycloheximide protein synthesis inhibition readout, counter-screen; cell reporter, cycloheximide protein synthesis inhibition counterscreen; max response, %; actives 12% (n = 300,000); AID 2314; in the data active means max response mostly above about 13%, no sharp cut-off; inactive means mostly below about 14%; further: read at 38.3 µM for the half of the compounds with a filed dose; 0% is about no effect
# Giardia FBPA inh – Giardia lamblia aldolase inhibition | actives 0.71% (n = 290,000) | A8B2U2 | AID 2451 | purified Giardia FBPA | Potency, µM (series often up to 59.6 µM), for the others: at the top dose activity, negative = inhibition, hits mostly inhibitors; further: potency means the concentration at half of the fitted maximal effect; on the % scale 0 is the no-effect control and ±100 the full control effect; nearly all actives have a fitted effect of over 55% in size
#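 Giardia FBPA (40 nM reagent) was preincubated 10 min at RT with compound (up to 57.5 uM final), then substrate plus GAPDH/TPI/NAD/arsenate coupling system with diaphorase/resazurin was added; resorufin fluorescence (525/598 nm) was read after 20 min.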
# NS1 inh – blocks influenza NS1 protein function; Potency, µM (doses to about 46.1 µM), inactives show at the top dose activity, positive = more growth; actives 0.4% (n = 270,000); AID 2326; calls by dose curve; further: potency means the concentration at half of the fitted maximal effect; actives are rising curves; nearly all actives have a fitted effect of over 50% in size
#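 Growth recovery, yeast-based: influenza A NS1 expressed in S. cerevisiae causes slow growth, and suppressors are detected by OD600. The parent strain without NS1 is used as positive control.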
# The depositor's hits bear a star; ? = inconclusive; . = not tested or not shown; + = active, no number; [ ] = remark or other dose. Unless noted, the call rests on the fitted dose curve; in most records, active means well fitted curve in the direction sought with a large enough effect; inconclusive means small, poorly fitted or top-dose-only effect, or another doubt; inactive means no such curve, though single readings can be large; an effect the other way counts as inactive or inconclusive.
SMILES,Shiga toxin inh,LmPK inhibitor,CHX counter,Giardia FBPA inh,NS1 inh
Cc1ccc(NC(=O)c2ccc(OC(=O)c3cc4ccccc4o3)cc2)cc1,81*,2%,40*,5%,1%
O=C(NCc1ccco1)Nc1ccc(OC(F)(F)F)cc1,20,0%,18*,-7%,-38%
O=C(NCc1ccccc1)c1ccccc1Br,8,-6%,3,2%,0%
Cc1ccc(OCCOc2cccc(C=C3C(=O)NC(=O)NC3=O)c2)cc1,93*,5%,62*,9%,-48%
Oc1ccc(CCNc2ncnc3ccc(Cl)cc23)cc1,6,-9%,0,-5%,-11%
O=C(Nc1ccccc1Cl)c1ccc(-n2cccn2)c([N+](=O)[O-])c1,42*,-1%,16,-21%,-7%
CCOC(=O)c1sc(-c2ccc(Br)cc2)cc1N,114*,-7%,54*,0%,-10%
O=C1NC(=O)/C(=C/c2ccccn2)S1,51,-15%,-2,-9%,-72%
CN=C1S/C(=C\c2ccc(SC)cc2)C(=O)N1C,56*,-11%,33*,-20%,-9%
CC(=O)c1sc(NC(=O)c2ccc(C(C)(C)C)cc2)nc1C,158*,5%,67*,-3%,-3%
CC(=O)c1ccc(NS(=O)(=O)Cc2ccccc2)cc1,-13,1%,-3,13%,1%
CC1(C)Cc2c(sc(NC(=O)C(=O)NCC3CCCO3)c2C(N)=O)CO1 (centres undefined),-4,2%,-2,.,-10%
C/C(CC(=O)Nc1ccc(N(C)C)cc1)=N\NC(=O)c1ccccn1,98*,0%,33*,?,2%
CC1(C)CN(C(=S)Nc2ccc(F)cc2F)C1=O,-7,-3%,1,?,5%
COc1ccc(C2/C=C\CN(C(=O)C3CCCCC3)C(Cc3ccccc3)C(=O)N2Cc2ccc(F)cc2)cc1 (centres undefined),16,.,23,-4%,.
Cc1cc(-c2nnc(CCC(=O)N(C)Cc3cccc4ccccc34)o2)no1,63*,2%,20*,-4%,-3%
CCOC(=O)N1CCN(S(=O)(=O)N2CCCC(C(=O)NCCCN3CCCCC3)C2)CC1 (centres undefined),-10,4%,-2,.,3%
O=C(NNC(=O)c1cccc2ccccc12)c1ccco1,-13,-5%,3,3%,3%
O=C(COc1ccccc1[N+](=O)[O-])N(Cc1ccco1)C1CCS(=O)(=O)C1 (centres undefined),15,-2%,-2,.,7%
COc1cccc(C2=NOC(C(=O)NCc3cccs3)C2)c1 (centres undefined),54*,-2%,26*,8%,-17%
CCOC(=O)Cn1cc(/C=N/NC(=O)c2cc3ccccc3o2)c2ccccc21,58,1%,26*,12%,-10%
O=[N+]([O-])c1ccc(-c2nc(C(Cl)Cl)c3ccccc3n2)cc1,14,4%,-2,6%,0%
CCCn1c(-c2ccc(F)cc2)nc2c(N3CCN(Cc4nc(OC)cc(OC)n4)CC3)nc(C)nc21,.,.,.,-10%,.
CCCc1nnc(SCC(=O)NC2CCCCC2)n1CCOC,-1,-3%,1,10%,20%
COc1ccc(C(=O)Oc2cc(N)n(S(=O)(=O)c3ccc(C)cc3)n2)cc1,-18,-1%,-3,11%,12%
SMILES,Shiga toxin inh,LmPK inhibitor,CHX counter,Giardia FBPA inh,NS1 inh
COC(=O)c1cnc(Oc2c(Cl)cc(N)cc2Cl)cc1C(F)(F)F,18,2%,0,-14%,-62%
COC(=O)Cc1cc(=O)oc2cc(OC)ccc12,28,7%,5,3%,-1%
N/C(=N\OC(=O)c1cccnc1)c1ccccc1Cl,84*,3%,27*,7%,.
O=C1/C(=C/c2ccc(O)c(O)c2)Oc2cc(O)ccc21,6,-27%,-2,-17%,-5%
O=C(COc1ccc(/C=C2/NC(=O)NC2=O)cc1)Nc1ccc(F)cc1,2,-2%,0,.,-8%
CCOC(=O)c1c(C)c(/C=N/Nc2ccccc2)n(C)c1C,30,-3%,13*,-10%,-1%
O=C(Nc1ccncc1)Nc1cccc(F)c1,67,-3%,29*,4%,-1%
Cc1ccccc1OCCN1C(=O)c2ccccc2C1=O,154*,-6%,47*,2%,-8%
CCC/C(=N\NC(=O)c1cccc(C)c1)c1ccccc1,59*,1%,56*,6%,-3%
COc1ccc(C)cc1NC(=S)N1CC(C)OC(C)C1 (centres undefined),-15,-12%,1,.,1%
Cc1cc(C)n2nc(C(=O)NCc3ccco3)cc2n1,2,1%,-2,0%,.
O=C(Nc1ccc([N+](=O)[O-])cn1)c1ccc(Br)o1,70,-17%,18*,1%,2%
Cc1ccccc1NS(=O)(=O)c1ccc(C(=O)NN2CCCCC2)cc1,6,-2%,4,.,28%
Cc1ccc(-c2noc(C3CCCN(C(=O)c4cccc([N+](=O)[O-])c4)C3)n2)o1 (centres undefined),85*,-3%,39*,-7%,-5%
CCOC(=O)c1c(C)[nH]c(N=Nc2ccc(C)cc2)c1C,71,2%,31*,-11%,5%
Cc1ccc(C(=O)NNS(=O)(=O)c2ccc(F)cc2)cc1,21,-1%,7,-14%,?
COc1ccc2c(c1OC)C(=O)N1N=C(c3ccccc3)CC21 (centres undefined),31,-5%,18*,0%,-19%
O=C(COC(=O)Cn1cnc2ccccc21)Nc1ccc2c(c1)C(=O)c1ccccc1C2=O,18*,-8%,67*,-2%,10%
COc1ccc(Cl)cc1-c1nc(SCC(N)=O)n[nH]1,-10,0%,-4,2%,3%
COc1ccc(C2CC(O)(c3ccccc3)Oc3cc(C)c(Cl)c(C)c32)cc1 (centres undefined),-3,.,-3,-5%,.
NC(=O)c1ccccc1Nc1nc2nc3ccccc3c(=O)n2cc1Br,38*,5%,15*,-20%,0%
COc1cccc(C(=O)O/N=C(\N)c2ccncc2)c1,71*,?,47*,1%,-19%
O=C(NC1=NCCS1)c1cccs1,11,10%,-3,9%,5%
Cn1c(CN2CCCC2)nc2cc(NC(=O)c3cccs3)ccc21,65*,1%,35*,-11%,17%
CCN(CC)c1ccc(NC(=O)CN2CCN(CC(=O)Nc3ccc(F)cc3)CC2)cc1,-17,-6%,-3,-7%,-1%
CCc1cc(C(=O)OCC(=O)N2CCC(c3ccccc3)=N2)sc1C,-13,-3%,-4,.,5%
O=C(OCCN1CCCCC1)c1ccc(O)cc1,19,-8%,23*,3%,14%
COC(=O)[C@H]1C[C@@H]1[C@H](NS(=O)(=O)c1ccc(-c2ccccc2)cc1)c1ccccc1,.,.,.,-1%,.
CC(=O)OC[C@H]1O[C@@H](O/N=C(\C)CCC(=O)OC[C@@H]2O[C@H](C#Cc3ccccc3)C=C[C@@H]2Oc2ccc(C)cc2)[C@H](OC(C)=O)[C@@H](OC(C)=O)[C@H]1OC(C)=O,.,.,.,0%[12.9 µM],.
CCOc1ccc(NC(=O)c2ccc3[nH]c(=O)c(=O)[nH]c3c2)cc1,-3,1%,-2,14%,-5%
